CYP2C9 inhib: blockers of cytochrome P450 2C9 activity – biochemical, luminescence, ADME assay, primary screen. CYP2C9 Supersomes, luciferin-H conversion. inhibition, % at 5 µM. actives 20% (n = 96,000);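 active means blocking of liver enzyme CYP2C9 beyond about 50% at 5 µM, limit read from the data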
CYP2C9 act: human CYP2C9 activators, primary screen, biochemical, luminescence; Cytochrome P450 2C9 (Homo sapiens), P11712; recombinant CYP2C9, luciferin-H conversion; hits give high values; factor 1 = untreated enzyme, 0 = blocked; activation factor at 5 µM; actives 1.4% (n = 96,000);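 active means activation factor of 2 or more for CYP2C9 at a 5 µM dose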;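 further: 0 = sulfaphenazole-blocked wells and 1 = vehicle-only wells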
Mac1 fbg inh: inhibitors of CD11b/CD18 adhesion to fibrinogen, primary screen, K562 cells, luminescence; ATPlite luminescence; Mn2+ added to activate the integrin; inhibition, % at 10 µM; actives 0.54% (n = 93,000); AID 1497, 2009;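 active means primary inhibition of 50% or more at 10 µM, then 40% or more on retest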
CYP2C19 activ: human CYP2C19 activators, primary screen, biochemical, luminescence. Cytochrome P450 2C19 (Homo sapiens), P33261. recombinant CYP2C19, luciferin-H EGE luminescence; hits give high values; 0 = fully inhibited enzyme, 1 = untreated enzyme. activation factor at 5 µM. 96,000 tested, under 10 active;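 active means activation factor of at least 2 at 5 µM in the primary screen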;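 further: 0 = wells with 2.5 mM tranylcypromine and 1 = vehicle-only wells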
Target sequence (P33261 whole entry, looked up): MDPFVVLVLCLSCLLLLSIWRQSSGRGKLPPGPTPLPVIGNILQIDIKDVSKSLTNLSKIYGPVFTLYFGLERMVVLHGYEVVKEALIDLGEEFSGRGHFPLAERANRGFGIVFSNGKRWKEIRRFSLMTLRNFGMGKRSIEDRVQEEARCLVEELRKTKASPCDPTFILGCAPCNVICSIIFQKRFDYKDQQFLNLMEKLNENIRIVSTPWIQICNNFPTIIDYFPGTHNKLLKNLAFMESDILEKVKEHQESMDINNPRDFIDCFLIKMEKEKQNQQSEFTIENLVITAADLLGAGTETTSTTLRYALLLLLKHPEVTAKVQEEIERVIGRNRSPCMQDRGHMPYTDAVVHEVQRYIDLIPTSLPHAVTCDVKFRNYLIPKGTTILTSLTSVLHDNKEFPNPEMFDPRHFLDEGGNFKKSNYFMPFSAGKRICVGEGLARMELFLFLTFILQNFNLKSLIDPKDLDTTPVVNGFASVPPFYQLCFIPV
CYP2C19 inhib: blockers of cytochrome P450 2C19 activity – biochemical, luminescence, ADME assay, primary screen. P33261. CYP2C19 Supersomes, luciferin-H EGE luminescence, 30 min. inhibition, % at 5 µM. actives 21% (n = 96,000). AID 778, 2007;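 active means CYP2C19 inhibition above a set limit at 5 µM in the primary screen, cut at about 50% in these data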;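 further: plate controls were negative control wells for no effect and 2.5 mM tranylcypromine positive control for full effect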
CD11b adhes enh: enhancers of CD11b/CD18 adhesion to fibrinogen, primary screen, K562 cells, luminescence. Integrin beta-2 (Homo sapiens) + Integrin alpha-M (Homo sapiens), P05107+P11215. ATPlite luminescence. activation, % at 10 µM. actives 0.07% (n = 93,000);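 active means 10 µM primary screen giving 50% or more activity, confirmed by 40% or more on retest at that dose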
An asterisk follows results filed as active; / = not tested or not shown. Sampled rows, rich in hits. Any-hit rate of the full collection: about 28%.

SMILES	CYP2C9 inhib	CYP2C9 act	Mac1 fbg inh	CYP2C19 activ	CYP2C19 inhib	CD11b adhes enh
Cc1csc(NC(=O)CN2C(=O)C3CC=CCC3C2=O)n1 (stereo unspecified)	14	0.9	3	1.1	-9	-2
O=c1oc(-c2cccs2)nc2sc3c(c12)CCC3	20	0.8	17	0.7	34	-2
CN1CCN(C(=O)c2ccc3c(=O)n(Cc4ccco4)c(=S)[nH]c3c2)CC1	43	0.6	-26	0.8	24	-6
CC1CCN(c2ccc([N+](=O)[O-])cn2)CC1	/	/	0	/	/	5
O=C(CSc1ccc(-c2nc3ccccc3[nH]2)cn1)Nc1ccc2c(c1)OCCO2	37	0.6	3	0.9	7	29
CCn1c(=O)cc(SCC(=O)Nc2cc(OC)c(OC)c(OC)c2)c2ccccc21	-188	2.9*	-3	0.2	77*	-2
COc1ccc(N(CC(=O)N2CCC(C)CC2)S(=O)(=O)c2c(C)nn(C)c2C)cc1	37	0.6	-16	0.3	75*	-2
Cc1nc2cc(NC(=O)COc3ccc(C#N)cc3)ccc2n1-c1ccccc1	38	0.6	-3	0.8	23	-4
Cn1c(=O)n(Cc2ccccc2F)c(=O)c2c1nc1n2CCCN1CCc1ccccc1	17	0.8	-8	0.7	33	-4
CCOP(=O)(OCC)c1nc(/C=C/c2ccccc2)oc1NCc1ccccc1	36	0.6	/	0.4	56*	/
O=C(CSc1nnc(-c2ccccc2)o1)NC1CCCCC1	48	0.5	-18	0.2	83*	4
Cc1nnc(C)n1/N=C/c1cc(Br)ccc1O	15	0.9	15	1	0	-3
COc1ccc(C(=O)NCc2nnc(SCC(=O)Nc3cccc(C(F)(F)F)c3)o2)cc1OC	-18	1.2	-2	0.5	54*	-4
COC(=O)C1C(=O)C2=C(CC1C)NC(C)=C(C(=O)OC(C)C)C2c1ccc(C)o1 (stereo unspecified)	59*	0.4	-6	0.8	21	-1
c1ccc(Cn2nnnc2CN2CCOCC2)cc1	-6	1.1	/	0.9	12	/
COc1ccc(N(CC(=O)N/N=C/c2ccc(-c3ccc([N+](=O)[O-])cc3)o2)S(=O)(=O)c2ccc(C)cc2)cc1	/	/	-18	/	/	68
Cc1cccc2cc(COC(=O)c3ccccn3)c(=O)[nH]c12	1	1	-10	1	0	0
COc1cccc(/C=N/Nc2snc(SC)c2C#N)c1	66*	0.3	/	0.7	30	/
CCOC(=O)c1c(C)[nH]sc1=S	14	0.9	-11	0.9	8	2
CC(C)CCNC(=O)C1CCCCN1S(=O)(=O)c1ccc(F)cc1 (stereo unspecified)	37	0.6	0	0.9	12	3
O=C(CSc1nc(O)c(Cc2ccccc2)c(=O)n1-c1ccccc1)N1CCOCC1	-23	1.2	9	1.1	-10	-2
Cc1ccc(-n2c(C)cc(C(=O)COC(=O)C3=NNC(=O)CC3)c2C)cc1	52*	0.5	5	0.4	62*	-3
Cc1cc(C2C(C#N)=C(N)Oc3n[nH]c(C)c32)c(C)s1 (stereo unspecified)	3	1	/	0.9	10	/
COCCNC(=O)CN(C(=O)CCC(=O)Nc1nccs1)c1ccccc1OC	34	0.7	-11	0.9	11	-1
CCOC(=O)c1nn(-c2sc(C(=O)OC)c(C)c2C(=O)OC)cc1O	61*	0.4	-26	0	100*	1
SMILES	CYP2C9 inhib	CYP2C9 act	Mac1 fbg inh	CYP2C19 activ	CYP2C19 inhib	CD11b adhes enh
Nc1c(N2CCCCC2)c(=O)[nH]c(=O)n1-c1ccccc1	-4	1	/	0.5	55*	/
Cc1cccc(OCC(=O)Nc2ccccc2N2CCCCC2)c1	65*	0.3	8	0.1	85*	0
CCN(CC(=O)Nc1ccc2c(c1)OCCO2)Cc1cc(=O)oc2c(C)c(C)ccc12	84*	0.2	33	0.1	92*	0
COc1cc(/C=C2\OC(=O)c3c(OC)cccc32)ccc1O	95*	0.1	-38	0	97*	9
COc1ccccc1C(=O)Nc1ccc(N2CCN(Cc3ccccc3)CC2)cc1	-145	2.5*	2	0.9	7	0
O=C(NC1CCCC1)C(c1cccs1)N(CC1CCCO1)C(=O)Cc1cccs1 (stereo unspecified)	2	1	-4	1	-2	-2
COc1ccc(C)cc1Cn1c(S(C)(=O)=O)nc2ccccc21	62*	0.4	4	0	98*	-4
CC(C)Sc1nc(C(F)(F)F)cc(=O)n1-c1ccccc1	-5	1.1	/	0.8	18	/
COC(=O)Cn1c(CCS(=O)(=O)c2ccc(C)cc2)nc2ccccc21	12	0.9	-46	0.3	66*	-4
Cc1ccc2c(c1C)NC(C(=O)O)C1CC=CC21 (stereo unspecified)	-12	1.1	-27	1.1	-12	124
CCOCCn1c(N(C)Cc2ccccc2)nc2c1c(=O)[nH]c(=O)n2C	26	0.7	40	0.8	22	-2
CCc1cccc(CC)c1NC(=O)COn1nnc2ccc(C(F)(F)F)cc21	/	/	0	/	/	0
CS(=O)(=O)N1CCCC(C(=O)NCCCN2CCc3ccccc3C2)C1 (stereo unspecified)	-15	1.2	3	0.9	13	4
O=C(Cn1[nH]c(=O)c2ccccc2c1=O)NCc1cccnc1	63*	0.4	-2	0.9	11	-2
CCOC(=O)c1c(NC(=O)CSc2nc3c(c(=O)n(C)c(=O)n3C)n2CC)sc(C)c1C	90*	0.1	11	0.5	52*	17
Cc1onc(-c2ccccc2)c1C(=O)Nc1nnc(COc2ccc(Cl)cc2)s1	98*	0	79	0.5	54*	-2
CC1CCN(CCCNC(=O)c2cn(C)c3ccc(S(=O)(=O)N4CCCC4)cc3c2=O)CC1	7	0.9	-22	0.9	10	-2
COc1ccc(NC(=O)c2ccco2)cc1NC(=O)c1cccnc1	8	0.9	-33	1	-2	10

Screens deposited in PubChem BioAssay by Sanford-Burnham Center for Chemical Genomics.
